Hits are enriched below; roughly 2.3% of the tested compounds scored in any of these assays.
M1 antag: antagonists of human M1 muscarinic receptor. P11229. inhibition, % at 3 µM. 1.3% of 360,000 active. CHO-K1 hM1, Fluo-8 calcium fluorescence, ACh EC80 antagonist;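 active = percent inhibition above its own plate's cutoff, namely the mean of that plate's compound wells plus 3 SD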;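 note: peak over basal fluorescence ratio during 140 s after agonist addition; 0% = ACh EC80 plus DMSO and 100% = DMSO alone without agonist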
Target sequence (P11229 whole entry, looked up): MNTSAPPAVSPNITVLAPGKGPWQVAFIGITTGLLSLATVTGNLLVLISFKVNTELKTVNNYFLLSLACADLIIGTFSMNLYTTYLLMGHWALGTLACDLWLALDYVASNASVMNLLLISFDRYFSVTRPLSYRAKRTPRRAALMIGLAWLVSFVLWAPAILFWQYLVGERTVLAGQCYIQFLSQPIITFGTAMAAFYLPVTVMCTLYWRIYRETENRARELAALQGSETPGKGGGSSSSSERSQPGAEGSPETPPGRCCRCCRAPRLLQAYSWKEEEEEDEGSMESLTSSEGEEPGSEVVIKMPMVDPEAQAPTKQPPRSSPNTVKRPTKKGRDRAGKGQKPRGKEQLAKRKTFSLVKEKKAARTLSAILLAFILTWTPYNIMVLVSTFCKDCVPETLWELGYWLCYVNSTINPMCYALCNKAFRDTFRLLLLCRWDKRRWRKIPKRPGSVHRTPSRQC
CHO-K1 Ca PAM: nonselective activator or artifact in parental CHO-K1 calcium assay; ATP EC20, Fluo-8 calcium fluorescence; 0% at ATP EC20, 100% at ATP max; activation, % at 3 µM; 0.02% of 360,000 active;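 active = activation above the run cutoff, the mean activation of all test compounds plus 3 SD, cut at about 40% in these data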;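 note: peak over basal fluorescence ratio in a 140 s read after ATP addition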
M1 ag: agonists of human M1 muscarinic receptor | P11229 | CHO-K1 hM1, Fluo-8 calcium fluorescence, agonist mode; 0% DMSO, 100% acetylcholine EC100 | activation, % at 3 µM | 0.33% of 360,000 active;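 active = activation above the run's mean compound activation plus 3 SD, cut at about 16% in these data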;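 note: peak over basal fluorescence ratio within a 140 s kinetic read after compound addition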
CHO-K1 Ca antag: M1 antagonist counterscreen hit in parental CHO-K1 cells | ATP-induced calcium, Fluo-8 fluorescence | inhibition, % at 3 µM | 0.6% of 360,000 active | AID 602250;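 active = inhibition above a per-plate cutoff, the plate's mean sample inhibition plus 3 SD, cut at about 24% in these data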;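 note: 0% = DMSO plus EC80 ATP and 100% = DMSO alone without ATP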
M1 PAM: human CHRM1 positive allosteric modulation | activation, % at 3 µM | 0.088% of 360,000 active | CHO-K1 hM1, Fluo-8 calcium fluorescence, ACh EC20; 0% = ACh EC20, 100% = maximal ACh | P11229 | AID 588819; in the data active = activation above about 19%, passing the limit was not always enough
M1 ag parental: nonselective activator or artifact in parental CHO-K1 cells; 0.48% of 360,000 active; activation, % at 3 µM; Fluo-8 calcium fluorescence; scaled to maximal ATP response, vehicle zero; in the data active = activation above about 15%;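 note: untransfected CHO-K1 host cells lacking M1 receptor as counterscreen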
* = called active by the depositor.

SMILES	M1 antag	CHO-K1 Ca PAM	M1 ag	CHO-K1 Ca antag	M1 PAM	M1 ag parental
O=C(NCCCN1CCCC1)c1ccc2c(Cl)c3c(nc2c1)CCCC3	-2	23	-10	-5	-10	0
Cc1c(O)ccc(/C=N/Nc2nc(-c3cccnc3)nc3ccccc23)c1O	32*	4	1	-1	-8	6
O=C(Cn1nc(C(=O)O)c2ccccc2c1=O)Nc1cccc(S(=O)(=O)N2CCCC2)c1	-4	-3	-5	6	0	4
CC(C)(C)c1ccc(C(=O)NC(CC(=O)O)c2ccc(OC3CCCC3)cc2)cc1 (stereo not drawn)	-26	9	-8	-23	13	1
CC(C)c1ccc(NC(=O)C[n+]2ccn(C3=C([O-])c4ccccc4C3=O)c2)cc1	8	-5	-6	-3	-8	18*
CC(SCc1ccccc1)C(=O)Nc1ccc(F)cc1 (stereo not drawn)	1	15	-4	-13	4	1
O=C(Nc1ccc(N2CCCC2)cc1)c1cc(Br)ccc1Cl	53*	-10	-8	2	-28	0
CC(=O)c1c(COC(=O)c2ccc(C)cc2)nc2ccccc2[n+]1[O-]	-23	0	0	2	21	0
COc1ccc(NC(=O)CSCC(=O)N(C)Cc2cccc(OC)c2OC)cc1	-15	-33	1	26*	1	0
CCOC(=O)/C(C#N)=C/c1c(N2CCN(CC)CC2)nc2c(C)cccn2c1=O	-5	13	-9	-17	0	1
O=C(NCc1ccco1)C1CCCN(c2nnc(-n3cccc3)s2)C1 (stereo not drawn)	-7	-13	-2	-13	7	0
O=C(COc1ncnc2ccccc12)N1CCN(S(=O)(=O)c2ccc(Cl)cc2)CC1	6	0	-3	63*	6	0
CC1(C(=O)Nc2ccc3ccccc3c2)CCC(=O)N1CC(F)(F)F (stereo not drawn)	9	-9	1	32*	4	0
O=C(CSc1nnc(SCc2ccccc2)s1)NNC(=S)Nc1ccccc1	11	-16	-2	29*	-7	0
CN(C)CCNc1nc(-c2ccccc2)nnc1C(F)(F)F	-18	2	0	46*	-2	6
CCc1ccc(NC(=O)c2ccc3c(=O)n4c(nc3c2)CCCCC4)cc1	7	-4	-2	7	-6	4
CC1(C(=O)NS(=O)(=O)C2CC2)CCN(C(=O)COCc2ccccc2)C1 (stereo not drawn)	11	6	-2	5	-7	0
CCCCC(Nc1ncnc2ccccc12)C(=O)O (stereo not drawn)	-10	11	-4	-9	5	0
Oc1ccc(N=Nc2ccc3c(c2)OCCO3)c2ncccc12	32*	-3	12	22	-12	17*
CC(C)(C)c1ccc(C(=O)O[C@H]2[C@H](Cc3ccccc3)NS(=O)(=O)[C@H]3C[C@@H]4C=C[C@]23O4)cc1	2	-5	-7	-11	-2	0
CC(C)=CCN1CCN(Cc2cc(F)ccc2-n2nc(C)cc2C)CC1CCO (stereo not drawn)	-2	12	-9	-1	-4	0
COc1cc(/C=N/n2nnnc2N)ccc1OCC(N)=O	6	12	0	14	-1	0
COc1cc(NC(=O)N2CCc3nc(NCc4cccc(Oc5ccccc5)c4)ncc3C2)cc(OC)c1OC	27	4	-1	-5	-19	8
COc1ccc(/C(C)=N/NC(=O)CNC(=O)/C=C\c2ccccc2OC)c(OC)c1	-9	19	-5	-15	3	0
CCC1CCCCN1S(=O)(=O)c1ccc(NC(=O)c2ccncc2)cc1 (stereo not drawn)	34*	-14	4	12	-13	16*
C=CC(c1ccccc1)C(C(=O)c1ccccc1)N(C)C (stereo not drawn)	6	0	-6	-16	-1	0
Cc1cc2c(cc1C)N(C(=O)CSC1=NCCS1)C(C)(C)c1ssc(=S)c1-2	54*	9	-12	-18	-29	-1
CCCS(=O)(=O)NC(=O)C1(C)CCCN(C(=O)c2ccc(C#N)cc2)C1 (stereo not drawn)	-5	7	0	-3	-1	0

Screening results as filed in PubChem BioAssay.
